ALDH1A1 block = inhibitors of human aldehyde dehydrogenase 1A1; P00352; Purified ALDH1A1, NADH fluorescence, propionaldehyde substrate; Potency, µM (highest dose often 75.3 µM), hits mostly inhibitors; 7.3% of 220,000 active; AID 1030; active = well fitted inhibition curve with a large enough effect, not every such curve was filed as active; inconclusive = small, poorly fitted or top-dose-only effect, or another doubt; inactive = no such curve, though single readings can be large or run the other way
Target sequence (P00352 whole entry, looked up): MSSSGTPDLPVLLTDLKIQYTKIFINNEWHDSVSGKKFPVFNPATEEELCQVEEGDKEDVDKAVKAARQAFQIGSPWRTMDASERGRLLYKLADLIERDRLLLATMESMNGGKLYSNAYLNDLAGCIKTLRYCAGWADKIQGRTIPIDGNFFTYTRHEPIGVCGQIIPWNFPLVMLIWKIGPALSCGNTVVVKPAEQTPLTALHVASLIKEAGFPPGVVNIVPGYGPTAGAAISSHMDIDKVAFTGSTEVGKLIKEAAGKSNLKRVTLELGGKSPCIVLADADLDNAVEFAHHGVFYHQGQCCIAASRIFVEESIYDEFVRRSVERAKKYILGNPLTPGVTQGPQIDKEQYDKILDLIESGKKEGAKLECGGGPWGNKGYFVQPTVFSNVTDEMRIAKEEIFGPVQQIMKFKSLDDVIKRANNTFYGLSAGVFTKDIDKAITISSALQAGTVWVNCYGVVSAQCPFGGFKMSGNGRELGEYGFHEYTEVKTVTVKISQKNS
IMPase Li cell = cell-permeable IMPase inhibitors with lithium potentiation | CHO-M1 cells, IP1 TR-FRET (IP-One), carbachol + lithium | Potency, µM (highest dose often 59.4 µM), hits mostly inhibitors | 0.35% of 210,000 active;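 note: IP1 builds up when IMPase is blocked and the TR-FRET signal falls; nearly all actives have a fitted effect of over 50% in size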
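Concentration–response in CHO-M1 cells, lithium-potentiated; 30 min at 37C. IP1 detected by competitive TR-FRET after 10 min lysis at RT. Hill-fitted AC50.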
ALOX12 inhib = 12-hLO (ALOX12) enzyme inhibition; P18054; purified 12-hLO, xylenol orange hydroperoxide absorbance; Potency, µM (top dose mostly 57.1 µM), hits mostly inhibitors; 0.12% of 150,000 active; note: nearly all actives have a fitted effect of over 55% in size
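Xylenol orange chromogenic assay: hydroperoxide from 12hLO oxidises Fe(II), giving red-shifted Fe(III)-XO absorbance. Conditions: 150 nM enzyme, 40 uM arachidonic acid, 25 mM Hepes pH 7.0, 0.01% Triton X-100, 30 min, room temperature.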
HPGD block = blocks human HPGD enzyme activity; P15428; purified HPGD, NADH fluorescence kinetic, PGE2 substrate; Potency, µM, most hits filed as inhibitors; 4.3% of 150,000 active; AID 894; active = well fitted inhibition curve with a large enough effect, not every such curve was filed as active; inconclusive = small, poorly fitted or top-dose-only effect, or another doubt; inactive = no such curve, though single readings can be large or run the other way
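NADH formation kinetics: reaction with 30 uM PGE2 and 1 mM NAD+ (final), 20 nM enzyme, Tris-HCl pH 8 with Tween 20, after 15 min compound preincubation at room temperature. Fluorescence change, last versus first of five reads.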
PNC inhibitor = blocks assembly of the perinucleolar compartment | PC3M PTB-GFP, PNC prevalence imaging, 16 h; hits give low values | activity change (PNC), negative = inhibition, % at 10 µM | 3.1% of 140,000 active | AID 2417;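 active = readout at or below -70, meaning at least 70% loss of cells showing the perinucleolar compartment, a nuclear body marking cancer cells; inconclusive = readout between -30 and a set limit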
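Compounds are pinned in duplicate onto adhered PC3M cells stably expressing GFP-tagged PTB and incubated 16 h at 37 C. Cells are then fixed, nuclei stained with Hoechst, and PNC-positive cells counted.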
IMPase inh = IMPase inhibition in cells. P97697. inhibition (IP1 accumulation), % at 46.1 µM. CHO-M1 cells, IP1 accumulation, HTRF TR-FRET ratio. 120,000 tested, under 10 active; active = well fitted curve in the direction sought with a large enough effect in the signal ratio, not every such curve was filed as active; inconclusive = small, poorly fitted or top-dose-only effect, or a change in a side signal; inactive = no such curve, though single readings can be large or run the other way; the % refers to the signal ratio;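 note: cells stimulated with carbachol in lithium chloride buffer; higher means more IMPase inhibition seen as more IP1 and lower FRET ratio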
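CHO-M1, 2000 cells/well, cultured 16–30 h; cpd up to 46 uM; carbachol (50 uM solution, stimulation buffer w/ 50 mM LiCl, pH 7.4), 30 min 37C; IP-One TR-FRET, 10 min RT; Ex 320/Em 665, 620; Hill-fit AC50.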
Each line names hits and unclear results; the compound was inactive in the other large screens. Compounds with a hit are over-represented: about 11% of the library has one in this group of screens. Unless noted, calls come from the whole dose curve; as a rule, active = well fitted curve in the direction sought with a large enough effect; inconclusive = small, poorly fitted or top-dose-only effect, or another doubt; inactive = no such curve, though single readings can be large; an effect the other way counts as inactive or inconclusive.

O=C(CC(c1cccs1)S(=O)(=O)c1ccccc1)c1ccc(F)cc1 (stereo unspecified)	ALDH1A1 block 25µM (no result: IMPase inh)
Cc1ccc(NC(=O)Nc2cc3c(cc2N2CCCCC2)n(C)c(=O)n3C)cc1Cl	none (no result: ALDH1A1 block, IMPase Li cell, ALOX12 inhib, HPGD block, PNC inhibitor)
COc1ccc(-n2cc(-c3ccccc3)[n+]3c2CCCCC3)cc1	none (no result: ALOX12 inhib, HPGD block, PNC inhibitor, IMPase inh)
Cc1[nH]c2ccccc2c1SCc1ccccc1	none (no result: ALOX12 inhib, HPGD block, PNC inhibitor, IMPase inh)
CCc1cc2c(nc1CC)CCN(CC/C(C)=N/O[C@@H]1O[C@H](COC(C)=O)[C@H](OC(C)=O)[C@H](OC(C)=O)[C@H]1OC(C)=O)C2	none (no result: IMPase Li cell, ALOX12 inhib, HPGD block, PNC inhibitor, IMPase inh)
O=C(O)c1cc(O)c2c(c1)C(=O)c1cc(O)cc(O)c1C2=O	ALDH1A1 block 25µM, HPGD block 14µM (no result: PNC inhibitor, IMPase inh)
Cc1ccccc1C(=O)N1CCC(C(=O)Nc2ccc3c(c2)OCCO3)CC1	ALDH1A1 block 28µM
O=c1n(-c2ccccc2)c(=O)n2n1CC[C@H]1/C(=N\OC[C@@H](O)COCc3ccco3)[C@H]3O[C@@H]3[C@@H](O)[C@@H]12	none (no result: IMPase Li cell, ALOX12 inhib, HPGD block, PNC inhibitor, IMPase inh)
CCOC(=O)c1[nH]c(=O)[nH]c1COC(=O)c1cc2ccccc2o1	ALDH1A1 block inconclusive (no result: IMPase Li cell, HPGD block)
CCNC(=S)N1CCN(c2cccc(C(F)(F)F)c2)CC1	none (no result: IMPase inh)
Cc1ccc(/C=C/C(=O)N2CCN(c3cccc(C(F)(F)F)c3)CC2)cc1	none
O=C(CCC1COc2ccccc2O1)NCC1COc2ccccc2O1 (stereo unspecified)	PNC inhibitor -100
CCc1cccc2c(C(=O)CSc3nncn3-c3ccc(OC)cc3)c[nH]c12	PNC inhibitor -104 (no result: IMPase inh)
Cc1csc(Sc2nc3c(c(=O)[nH]c(=O)n3C)n2Cc2ccccc2Cl)n1	ALDH1A1 block inconclusive (no result: IMPase Li cell, HPGD block)
CC(C)(C)c1ccc(-c2noc(CCC(=O)NCC3CCCO3)n2)cc1 (stereo unspecified)	HPGD block 13µM
COc1ccc(-c2nnc(SCC(=O)N3CCCC(C)C3)o2)c(OC)c1 (stereo unspecified)	ALDH1A1 block inconclusive, HPGD block 16µM
CCCCOC(=O)c1[nH]c2c(c1C)C(=O)CC(c1cc(OC)c(OC)c(OC)c1)C2 (stereo unspecified)	ALDH1A1 block 5µM
CCCCCCC#CC1C=CC(OC(=O)OCC)C(COC(=O)OCC)O1 (stereo unspecified)	ALDH1A1 block 4µM (no result: IMPase Li cell, ALOX12 inhib, HPGD block, PNC inhibitor, IMPase inh)
Cc1ccc(C(=O)O)cc1N1C(=O)c2cccc3cc(Br)cc(c23)C1=O	IMPase Li cell 2.2µM, IMPase inh inconclusive
O=C(COC(=O)C1(c2ccccc2F)CCCC1)N1CCN(C(=O)c2ccco2)CC1	none
O=[N+]([O-])c1ccc(N2CCN(S(=O)(=O)c3ccccc3)CC2)cc1NCCN1CCOCC1	none
S=C(Nc1ccccc1)Nc1ccc(Cl)cc1Cl	ALDH1A1 block 7.94µM, PNC inhibitor inconclusive
CC(C)(C)NC(=O)CCC1COc2ccccc2O1 (stereo unspecified)	none
CN(C)C(=O)c1ccc(NC(=O)Cn2nc(-c3ccccc3)c3ccccc3c2=O)cc1	none (no result: ALDH1A1 block, IMPase Li cell, ALOX12 inhib, HPGD block, PNC inhibitor)
Cc1nn(-c2ccccc2)c2c1C(c1ccco1)C(C#N)=C(N)O2 (stereo unspecified)	ALDH1A1 block 1µM
COc1ccc(C(=O)OCC(=O)Nc2cc(S(=O)(=O)N3CCOCC3)ccc2N2CCCC2)cc1	none (no result: ALOX12 inhib, HPGD block, PNC inhibitor, IMPase inh)
CCNC(=O)NC(=O)CSc1nc2ccccc2n1CCOC	IMPase inh inconclusive (no result: IMPase Li cell, HPGD block)
Clc1ccc(Cc2nc(-c3cccnc3)no2)cc1	PNC inhibitor -92.7
O=C(C(Sc1ccccc1)c1ccccc1)N1CCOCC1 (stereo unspecified)	none
O=C(Cc1ccccc1)Nc1ccccc1CO	ALDH1A1 block inconclusive, HPGD block 14µM
O=S(=O)(Nc1ccc(Cl)nn1)c1ccccc1	none (no result: ALOX12 inhib, HPGD block, PNC inhibitor, IMPase inh)
CCc1cccc(C)c1NC(=O)CSc1nc2ccccc2nc1N1CCOCC1	none (no result: ALDH1A1 block, IMPase Li cell, ALOX12 inhib, HPGD block, PNC inhibitor)
COc1ccc(OC)c2sc(NC(=O)CCSc3ccccc3)nc12	HPGD block inconclusive, PNC inhibitor -87.8
CCCCCCCN(C(=O)CCl)c1ccccc1C	ALDH1A1 block 0.5µM, PNC inhibitor inconclusive
CCOc1ccccc1NC(=O)C1CCN(S(=O)(=O)c2ccccc2)CC1	none (no result: ALDH1A1 block, IMPase Li cell, ALOX12 inhib, HPGD block, PNC inhibitor)
CCOc1ccc(OCC)c(NC(=O)CN2CCN(c3cc(C)ccc3C)CC2)c1	ALDH1A1 block 3.5µM

High-throughput results as filed in PubChem.
